The list is not random: actives were taken first. Their share in the collection is about 2.3%.
Giardia killer – kills Giardia lamblia. Giardia lamblia trophozoite viability. activity change, % at 7.66 µM, hits read low. 340,000 compounds, 0.15% hits; in the data active = activity change below about -80%; inconclusive = between about -30% and that limit;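 note: parasites exposed to compound for two days anaerobically before the ATP read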
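Viability, read as ATP luminescence: trophozoites at 100 cells/well, compound added, 48 hrs anaerobic at 37 deg C, then 15-30 min room-temperature development before reading.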
Nrf2 activator – Nrf2 pathway activation | AREc32 ARE-luciferase reporter (MCF7-derived line), luminescence, 24 h | Potency, µM (top dose mostly 46.1 µM), most hits filed as activators | 410,000 compounds, 0.31% hits | AID 624171; note: nearly all actives have a fitted effect of over 65% in size
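For detection, Steady-Glo was added and plates sat 30 min at RT; before that, AREc32_Fluc cells grown overnight in OPTI-MEM/5% FBS had been treated with 23 nL compound for 24 hr at 37 deg C.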
IDH1 R132H inh – inhibitors of human mutant IDH1 R132H | O75874 | IDH1-R132H enzyme, NADPH consumption, diaphorase/resazurin fluorescence | Potency, µM (titrated, usually from 76.6 µM), actives largely listed as inhibitors | 390,000 compounds, 0.093% hits | AID 602179; note: nearly all actives have a fitted effect of over 65% in size
Target sequence (O75874 whole entry R132H, stated change not applied): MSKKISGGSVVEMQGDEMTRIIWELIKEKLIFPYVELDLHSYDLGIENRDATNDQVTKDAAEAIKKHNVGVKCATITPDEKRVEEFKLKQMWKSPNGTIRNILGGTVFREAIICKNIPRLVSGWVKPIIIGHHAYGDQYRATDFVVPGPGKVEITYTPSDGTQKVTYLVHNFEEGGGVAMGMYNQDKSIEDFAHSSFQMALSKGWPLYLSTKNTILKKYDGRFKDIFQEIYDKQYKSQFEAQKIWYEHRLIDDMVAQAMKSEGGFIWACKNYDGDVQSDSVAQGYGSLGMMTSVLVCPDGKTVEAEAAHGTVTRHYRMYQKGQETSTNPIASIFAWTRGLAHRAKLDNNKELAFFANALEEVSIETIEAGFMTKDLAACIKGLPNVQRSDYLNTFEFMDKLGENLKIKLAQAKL
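IDH1-R132H (0.5 ug/mL) preincubated 30 min with compound, then NADPH (0.016 mM) and alpha-KG (2 mM) added; 80 min at RT, pH 7.5. Remaining NADPH coupled via diaphorase/resazurin to fluorescence (540/590 nm); concentration-response curves normalized to no-enzyme control.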
Apoferritin bind – candidate novel general anesthetic via apoferritin binding | Potency, µM (highest dose often 77.5 µM), usual class: inhibitors | P02791 | AID 485281 | apoferritin/1-aminoanthracene competitive binding, fluorescence | 350,000 compounds, 0.074% hits; note: nearly all actives have a fitted effect of over 20% in size
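Probe: 1-aminoanthracene (50% saturated, PBS). Protein: horse-spleen apoferritin, 10 uM. Incubation: 10 min, room temperature. Detection: 380 nm excitation, 535 nm emission. Analysis: normalized response, four-parameter Hill.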
A549 tox – counter-screen for Nrf2 inhibitors: cytotoxicity in A549 cells; A549 ARE-Fluc cells, CellTiter-Fluor viability, 18-24 h; Potency, µM (doses to about 46 µM), most hits filed as inhibitors; AID 504648; 390,000 compounds, 0.16% hits
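Cytotoxicity counterscreen: CellTiter-Fluor fluorescence was measured in A549 ARE_Fluc cells after 18-24 h of compound exposure in a concentration series. The subsequent BugLite luminescent read reports ARE-luciferase activity.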
Nrf2 block – inhibitors of Nrf2 signaling; A549 ARE-Fluc reporter, luciferase luminescence, 18-24 h; Potency, µM (titrated, usually from 46 µM), hits mostly inhibitors; 360,000 compounds, 2.1% hits; AID 504444; note: nearly all actives have a fitted effect of over 60% in size
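Reporter: ARE-Fluc in A549. Exposure: 18-24 h, 37 °C, 5% CO2, 5% FBS OPTI-MEM. Readouts: fluorescent cytotoxicity (CellTiter-Fluor), then luminescent Nrf2 signal after BugLite.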
A number is an active result; . = inactive; ? = inconclusive; / = no result shown. Unless noted, calls come from the whole dose curve; as a rule, active = well fitted curve in the direction sought with a large enough effect; inconclusive = small, poorly fitted or top-dose-only effect, or another doubt; inactive = no such curve, though single readings can be large; an effect the other way counts as inactive or inconclusive.

SMILES	Giardia killer	Nrf2 activator	IDH1 R132H inh	Apoferritin bind	A549 tox	Nrf2 block
CC#C[C@]1(O)CC[C@H]2[C@@H]3CCC4=CC(=O)CCC4=C3[C@@H](c3ccc(N(C)C)cc3)C[C@@]21C	.	.	.	?	.	23.1µM
CC12C=CC(=O)C=C1CCC1C3CCC(O)(C(=O)CO)C3(C)CC3OC312 (configuration not stated)	.	.	.	.	.	.
Cc1ccc(CN(C(=O)c2ccc(OCC(C)C)cc2)c2ccccn2)o1	/	.	.	.	.	.
COc1ccccc1NC(=O)CSC1=Nc2ccccc2C2=NC(CC(=O)NCc3ccccc3)C(=O)N12 (configuration not stated)	/	.	.	.	.	/
COc1ccc(NC(=O)C2CCCN(S(=O)(=O)c3ccc4c(c3)CCCN4C(C)=O)C2)cc1Cl (configuration not stated)	.	.	.	.	.	16µM
Cc1noc(C)c1COC(=O)c1ccccc1Oc1ccccc1	.	.	.	.	.	.
CC(=O)c1c(C)[nH]c(C(=O)C(C)Sc2nnc(NC3CC3)s2)c1C (configuration not stated)	.	.	.	/	.	16µM
Cn1c(=O)[nH]c(=O)c2c1nc([N+](=O)[O-])n2Cc1ccccc1	.	?	.	.	?	23µM
C/C(=N\NC(=O)CSCc1ccc([N+](=O)[O-])cc1)c1cccc(Br)c1	.	.	.	.	.	23.1µM
O=C1OC(c2cccs2)Sc2ccccc21 (configuration not stated)	/	.	/	/	/	/
Cc1ccc(S(=O)(=O)Nc2ccccc2C(=O)Nc2nc(-c3ccc(F)cc3)cs2)cc1	.	.	.	.	?	?
Cc1ccc(S(=O)(=O)Nc2cccc3cccnc23)cc1	.	?	.	?	.	6.5µM
CCOc1ccc(Nc2oc(-c3ccc(Cl)cc3)nc2C#N)cc1	.	.	.	.	21µM	.
O=C(NCc1cccnc1)c1ccc(NC(=O)c2cccc([N+](=O)[O-])c2)cc1	.	.	.	.	.	4.6µM
COc1ccc(-c2cc(-c3c(O)c(OC)c4occc4c3OC)[nH]n2)cc1OC	.	.	.	.	?	13µM
Cc1cc2c(s1)c1cnn(Cc3ccc(F)c(C)c3)c(=O)c1n2C	/	/	/	/	.	.
CCc1ccc(NC(=O)CSc2ccc(-c3ccccn3)nn2)cc1	.	.	.	.	?	21µM
CC(=O)/C=C/c1ccccc1Oc1c(F)c(F)nc(F)c1F	.	7.9µM	.	.	.	.
C#CCn1c(=NC(=O)c2ccc(S(=O)(=O)N3CCc4ccccc4C3)cc2)sc2cc(S(N)(=O)=O)ccc21	.	.	.	.	5.2µM	3.3µM
CCOc1ccc(S(=O)(=O)N2CCN(S(=O)(=O)c3ccc(C(C)=O)cc3)CC2)cc1	.	.	.	.	.	.
O=C(Nc1ccc(C(=O)N2CCCc3ccccc32)cc1)c1cccs1	.	.	.	?	?	20.6µM
COc1cccc(/C=N/NC(N)=S)c1OCc1cccc(Cl)c1	.	.	.	.	.	16.4µM
O=C(O)c1ccc(S(=O)(=O)N2CCCc3ccccc32)cc1	.	.	.	.	.	.
COc1ccc(-c2noc(CCCC(=O)NCCc3ccccc3)n2)cc1OC	.	.	.	.	.	23µM
Cc1ccc(C)c(Nc2nnc(-c3ccc(C)c(S(=O)(=O)N4CCN(C)CC4)c3)c3ccccc23)c1	/	.	.	.	.	.
SMILES	Giardia killer	Nrf2 activator	IDH1 R132H inh	Apoferritin bind	A549 tox	Nrf2 block
CCC(=O)N1Cc2cc(C(=O)NCC(F)(F)F)nc(-c3cccc(-c4cncnc4)c3)c2[C@H]1CCO	/	.	/	/	/	/
CCOc1ccc(CCNC(=O)c2ccc(Cl)c(S(=O)(=O)N3CCOCC3)c2)cc1OCC	.	.	.	/	.	?
CC(=O)c1ccc(NS(=O)(=O)c2ccc(CC(C)C)cc2)cc1	.	.	.	35µM	.	?
COc1ccc(NC(=O)c2ccc(-c3nc(CSc4ccccc4)c(C)o3)cc2)c(OC)c1	/	.	.	.	.	.
FC(F)(F)c1ccc(N2CCOCC2)c(Nc2nc3ccccc3n3cnnc23)c1	.	.	.	.	16µM	21µM
CCC(C)(C)C1CCc2c(sc(N)c2C(N)=O)C1 (configuration not stated)	.	.	.	?	.	18µM
